In PubChem BioAssay (NCATS) one finds Potency data, which are given here for 22 compounds.

Test [1] in a line: qHTS of pediatric cancer cell lines to identify multiple opportunities for drug repurposing: Primary screen for DAOY cells (AID 1347090). Note: nearly all actives have a fitted effect of over 55% in size. In outline:
(§1)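 Cell viability, CellTiter-Glo luminescence; 500-1,000 cells/well, 8- or 11-point titration, 48 h compound exposure at 37 degrees C, 5% CO2. Controls: DMSO neutral, bortezomib 2.3 µM final as positive.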
In general terms: qHTS replaces the single test concentration by a dilution series.

The nature of test [2]: qHTS of pediatric cancer cell lines to identify multiple opportunities for drug repurposing: Primary screen for SJ-GBM2 cells (AID 1347091). The procedure, abridged:
as §1

Test [3] is described as follows: qHTS of pediatric cancer cell lines to identify multiple opportunities for drug repurposing: Primary screen for SK-N-MC cells (AID 1347093). The procedure, abridged: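 Metabolically active cells were quantified by ATP-dependent luminescence (CellTiter-Glo, 15 min at room temperature) following 48 h treatment. Cells had been plated at 500-1,000 per well and settled for 5 h beforehand.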

A short description of test [4]: qHTS of pediatric cancer cell lines to identify multiple opportunities for drug repurposing: Primary screen for BT-37 cells (AID 1347094). The procedure, abridged: (§2)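 Cells plated at 500-1,000/well in growth medium, compounds added after 5 h. MIPE tested at 11 points (from 0.78 nM), NPC at 8 points (from 0.59 nM). CellTiter-Glo luminescence after 48 h; concentration-response curves from primary screen.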

The nature of test [5]: qHTS of pediatric cancer cell lines to identify multiple opportunities for drug repurposing: Primary screen for NB-EBc1 cells (AID 1347095). The procedure, abridged:
as §2

Test [6] is described as follows: qHTS of pediatric cancer cell lines to identify multiple opportunities for drug repurposing: Primary screen for U-2 OS cells (AID 1347096). Note: nearly all actives have a fitted effect of over 50% in size. The procedure, abridged:
(§3)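 Cells (500-1,000/well) rested 5 h, then received compounds for 48 h; metabolically active cells were measured by CellTiter-Glo luminescence. Final concentrations spanned up to 46 µM (MIPE, 11-point) or 0.59 nM-46 µM (NPC, 8-point) in primary screens, 11-point in follow-ups.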

Test [7] is described as follows: qHTS of pediatric cancer cell lines to identify multiple opportunities for drug repurposing: Primary screen for Saos-2 cells (AID 1347097). Note: nearly all actives have a fitted effect of over 40% in size. The procedure, abridged: as §2
The nature of test [8]: qHTS of pediatric cancer cell lines to identify multiple opportunities for drug repurposing: Primary screen for SK-N-SH cells (AID 1347098). Note: nearly all actives have a fitted effect of over 65% in size. The procedure, abridged: as §3
Test [9] is described as follows: qHTS of pediatric cancer cell lines to identify multiple opportunities for drug repurposing: Primary screen for NB1643 cells (AID 1347099). Note: nearly all actives have a fitted effect of over 50% in size. In outline:
as §2

The nature of test [10]: qHTS of pediatric cancer cell lines to identify multiple opportunities for drug repurposing: Primary screen for A673 cells (AID 1347092). Note: nearly all actives have a fitted effect of over 45% in size. The procedure, abridged: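 Titration-based qHTS on A673 cells: MIPE compounds spanned 11 points (0.78 nM to 46 µM final), NPC compounds 8 points (0.59 nM to 46 µM final). Viability after 48 h was measured by ATP luminescence.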

“And” between values parts separate entries of the source, which are not always exact repeats. Equal values may be shown once. Inconclusive results are not listed. Unmarked numbers belong to inactive results. The source made the active and inactive calls. Calls come from the whole dose curve; as a rule, active = well fitted curve in the direction sought with a large enough effect; inconclusive = small, poorly fitted or top-dose-only effect, or another doubt; inactive = no such curve, though single readings can be large; an effect the other way counts as inactive or inconclusive.
Potency is the fitted concentration of half-maximal effect.

For the compound `CC1=C(C)C(=O)C(C(CCCCCC(=O)O)c2ccccc2)=C(C)C1=O` (stereo unspecified), the Potency result in test [1], in test [2], in test [3], in test [4], in test [5] and in [6] was “inactive” throughout. Moreover, the Potency result in [7] and in test [8] was “inactive” in each case.

In the case of `Cc1cc(=O)c2c(O)c3c(O)cc(=O)c4c3c3c(cc(O)c1c23)C(C)(C)C=4O`, the Potency in [1] was 1.16 µM (active) and 18.7 µM (active); in test [2] it was 332 nM (active); in test [3], 1.3 µM (active) and 1.48 µM (active); in [4] it was 1.69 µM (active) and 6.85 µM (active); in test [5], 5.8 µM (active) and 418 nM (active); in test [7], 1.46 µM (active) and 2.09 µM (active). Moreover, the Potency in test [9] is 1.16 µM (active) and 2.35 µM (active). Further, the Potency result in test [8] is “inactive”.

Turning to `N=C(N=C(N)N)N1CCOCC1`, the Potency entry in test [1], in test [2], in test [10], in [4], in [5] and in test [6] was “inactive” in each case. In addition, the Potency result in [7] and in test [9] was “inactive” in each case.

Regarding `CCCCc1ccc2nc(NC(=O)OC)[nH]c2c1`, the Potency is 26.6 nM (active) in test [1]; 1 nM (active) and 106 nM (active) in test [2]; 9.3 nM (active) and 21.1 nM (active) in [10]; 5.3 nM (active) and 26.6 nM (active) in test [3]; 43.2 nM (active) and 61.7 nM (active) in test [4]; 1 nM (active) and 106 nM (active) in [5]. Further, in test [7], the Potency was 9.3 nM (active) and 29.9 nM (active). Further, in test [9], the Potency result is “inactive”.

In the case of `Cc1ccc(NC(=O)c2ccc(CN3CCN(C)CC3)cc2)cc1Nc1nccc(-c2cccnc2)n1`, the Potency entry in [1], in test [2], in test [3], in test [4], in test [5] and in test [6] was “inactive” in each case. Further, the Potency result in test [7] and in test [9] was “inactive” throughout. The Potency in test [8] is 34.4 µM (active).

Turning to `COc1ccc(C2(C#N)CCC(C(=O)O)CC2)cc1OC1CCCC1` (stereo unspecified), the Potency entry in [1], in test [2], in [4], in test [5], in test [6] and in [7] was “inactive” throughout. The Potency in test [3] was 16.6 µM (active); in test [9], 11.8 µM (active).

`Cc1nccn1CC1CCc2c(c3ccccc3n2C)C1=O` (stereo unspecified): the Potency entry in test [1], in [2], in test [10], in test [3], in test [4] and in test [5] was “inactive” throughout. Besides, the Potency result in test [6] and in test [8] was “inactive” throughout.

Regarding `O=C1CCc2ccc(OCCCCN3CCN(c4cccc(Cl)c4Cl)CC3)cc2N1`, the Potency result in [1], in test [10], in [3], in [4], in test [5] and in test [6] was “inactive” each time. For the same compound, the Potency entry in test [8] and in [9] was “inactive” in each case. Further, the Potency in test [2] was 18800 nM (active).

For the compound `O=C(O)c1cccc(-c2noc(-c3ccccc3F)n2)c1`, the Potency entry in [1], in test [2], in test [10], in test [5], in test [6] and in test [7] was “inactive” in each case. Besides, the Potency entry in test [8] was “inactive”.

In the case of `CCCS(=O)c1ccc2nc(NC(=O)OC)[nH]c2c1` (stereo unspecified), the Potency is 26.6 µM (active) and 23.5 µM (active) in test [1]; 21.1 µM (active) and 18.7 µM (active) in test [2]; 29.6 µM (active) in [10]; 7.5 µM (active) and 18.7 µM (active) in test [3]; 10.5 µM (active) in [5]; 13.3 µM (active) in test [7]. Moreover, the Potency entry in test [6] and in test [9] was “inactive” each time.

For `O=C(O)CCNC(=O)c1ccc(N=Nc2ccc(O)c(C(=O)O)c2)cc1`, the Potency result in test [1], in test [2], in test [10], in test [4], in [5] and in test [6] was “inactive” in each case. The Potency result in test [7] and in test [9] was “inactive” throughout.

For `CC(S)C(=O)NCC(=O)O` (stereo unspecified), the Potency result in [1], in test [2], in [3], in [4], in [5] and in [6] was “inactive” throughout. The Potency entry in [7] and in test [8] was “inactive” throughout.

`S=c1nc[nH]c2nc[nH]c12`: the Potency in test [1] is 2.66 µM (active) and 5.9 µM (active); in [2] it was 1.19 µM (active) and 3.32 µM (active); in [10], 1.33 µM (active); in test [3], 11.8 µM (active); in test [4], 2.46 µM (active) and 3.43 µM (active); in [5], 531 nM (active) and 1.66 µM (active). For the same compound, the Potency entry in test [7] and in test [8] was “inactive” in each case.

In the case of `NCCCCNCCCN`, the Potency result in test [1], in test [2], in test [4], in test [5] and in [6] was “inactive” throughout. Besides, the Potency is 3.32 µM (active) in test [3], 7.64 µM (active) in test [8] and 4.18 µM (active) in [9].

For `O=C(CS(=O)Cc1ccco1)NCC=CCOc1cc(CN2CCCCC2)ccn1` (stereo unspecified), the Potency entry in test [1], in test [2], in test [10], in test [4], in test [5] and in test [6] was “inactive” throughout. For the same compound, in test [7], the Potency result is “inactive”.

Regarding `Cc1cccc(C#Cc2ccccc2)n1`, the Potency entry in [1], in test [2], in test [10], in [4], in test [5] and in test [6] was “inactive” throughout.

`O=c1oc2cc(O)ccc2s1`: the Potency result in [1], in test [2], in test [4], in [5], in test [6] and in [8] was “inactive” throughout. Besides, the results for the Potency in test [10] and in test [3] were 9.35 µM (active) and 23.5 µM (active), respectively.

With `Cc1ccc(S(=O)(=O)NC(=O)NN2CC3CCCC3C2)cc1` (stereo unspecified), the Potency result in test [1], in test [2], in test [3], in test [4], in test [5] and in test [6] was “inactive” each time. For the same compound, the Potency entry in test [8] and in test [9] was “inactive” each time. For the same compound, the Potency in test [7] is 7.5 µM (active) and 18.7 µM (active).

Consider `O=Nc1c(-c2c(O)[nH]c3cc(Br)ccc23)[nH]c2ccccc12`, for which the Potency in test [1] was 11800 nM (active); in [2], 5900 nM (active); in test [10] it was 2.35 µM (active); in test [3], 2.09 µM (active); in [4] it was 19.3 µM (active); in test [5], 8.33 µM (active). The Potency in test [7] was 14.8 µM (active); in test [8], 17.1 µM (active); in test [9] it was 9.35 µM (active).

Turning to `CC(=O)NC[C@H]1CN(c2ccc(N3CCOCC3)c(F)c2)C(=O)O1`, the Potency result in [1], in test [2], in test [10], in test [3], in [4] and in [5] was “inactive” throughout. Besides, the Potency entry in test [6], in test [7] and in test [9] was “inactive” each time.

Consider `Cc1nc(Nc2ncc(C(=O)Nc3c(C)cccc3Cl)s2)cc(N2CCN(CCO)CC2)n1`, for which the Potency is 23.5 µM (active) and 8.41 µM (active) in [1]; 18.7 µM (active) and 15 µM (active) in test [2]; 3.72 µM (active) and 3.35 µM (active) in test [10]; 18.7 µM (active) and 16.8 µM (active) in test [3]; 18.7 µM (active) and 13.3 µM (active) in test [6]. The Potency result in test [5] and in [9] was “inactive” throughout.

For the compound `CCCOc1ccc2nc(NC(=O)OC)[nH]c2c1`, the Potency in test [1] was 66.8 nM (active) and 14.8 nM (active); in test [2], 1 nM (active); in test [10] it was 33.5 nM (active) and 11.8 nM (active); in test [3] it was 0.0422 µM (active); in test [4], 123 nM (active) and 27.3 nM (active); in [5], 0.001 µM (active). In [7], the Potency was 0.0299 µM (active). Moreover, the Potency entry in test [8] was “inactive”.
